Assay results from PubChem BioAssay AID1486 (The Scripps Research Institute Molecular Screening Center, 2009).
The campaign covered roughly 220,000 compounds. About 2,400 (1.1%) were called active. The full list was thinned out, with actives kept by preference. A number with no mark means an inactive call.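 How the source made its calls: active means inhibition above a per-campaign cutoff, the mean inhibition of all tested compounds plus 3 SD (cut at about 27% in these data); inactive means the rest.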

Experiment: parental Ba/F3 cell viability inhibition, counter-screen for JAK2V617F inhibitor project, murine pro-B, CellTiter-Glo luminescence (AID 1486);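 further: 0% = DMSO wells and 100% = JAK Inhibitor I control wells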
Conditions: CellTiter-Glo ATP luminescence, at 5.6 µM, stronger effect = higher value

| Structure (SMILES) | inhibition |
| --- | --- |
| COc1ccc(Cl)cc1CSc1ncn[nH]1 | -3.75% |
| Cc1ccc(/C=N/NC(=O)COc2ccccc2-c2ccccc2)cc1 | 83.4% (active) |
| COC(=O)Nc1ccc(S(=O)(=O)N2CCN(CCN3C(=O)C4C5C=CC(C5)C4C3=O)CC2)cc1 (centres undefined) | 5.02% |
| Cc1ccc(NC(=O)c2oc3ccccc3c2C)c([N+](=O)[O-])c1 | 2.45% |
| CCOCCCn1c(NN)nc2ccccc2c1=O | 1.96% |
| CC1Cc2ccccc2N1CC(=O)Nc1ccc2c(c1)OC(F)(F)O2 (centres undefined) | 4.14% |
| O=C(CSc1nnc(-c2cccs2)n1-c1ccccc1)NCc1ccco1 | 1.12% |
| Cc1cc(N/N=C\c2ccc(Br)cc2)nc(-n2nc(C)cc2C)n1 | 0.24% |
| O=c1cc(O)c(-c2cccc(C(F)(F)F)c2)c(Cl)[nH]1 | 13.5% |
| COc1ccc(-c2csc(Cc3nc(O)cs3)n2)cc1 | 2.47% |
| c1cnn(-c2cc(N3CCOCC3)ncn2)c1 | 5.98% |
| CCOc1ccc(-c2n[nH]c(C)c2-c2ccccn2)c(O)c1 | 5.9% |
| COc1ccc(Nc2cc(C)nc(-n3nc(C)cc3C)n2)cc1 | 78% (active) |
| Cc1ccc(CN2CCN(Cc3ccccc3-c3ccco3)CC2CCO)o1 (centres undefined) | 6.27% |
| CN(C)S(=O)(=O)c1ccc(C(=O)NCC(C)(C)N2CCOCC2)cc1 | 0.19% |
| CSc1nc(N(C)NC(=O)c2cccc(C)c2)c2ccccc2n1 | 90.9% (active) |
| C/C(=N\N1CCN(Cc2ccc(C)cc2)CC1)c1ccco1 | 3.54% |
| O=C(N/N=C/c1coc2ccccc2c1=O)c1cc2ccccc2o1 | 4.3% |
| COC(=O)COc1ccc(S(=O)(=O)Nc2ccc(NC(C)=O)cc2)cc1 | 3.84% |
| COC(=O)c1cccc(NS(C)(=O)=O)c1 | -2.38% |
| COc1ccc(N2C(=O)CNC2=S)cc1 | 2.23% |
| CCOC(=O)c1cc(-c2ccc(F)cc2)n(CC(=O)NCc2ccccn2)c1C | 5.17% |

| Structure (SMILES) | inhibition |
| --- | --- |
| Cc1cccc(NC(=O)COc2ccccc2C)n1 | 83.3% (active) |
| Cc1ccc(/C=N/NC(=S)Nc2cccc(S(=O)(=O)N(C)C)c2)o1 | 2.16% |
| COC(=O)c1ccc(Cc2ccccc2)o1 | 1.87% |
| COc1ccc(-c2cc(C(=O)NCc3ccco3)no2)cc1OC | 4.7% |
| COc1cccc(C(=O)Nc2ccc(N3CCCC3)cc2)c1 | 45.8% (active) |
| COc1cc2c(cc1O)[C@H](Cc1ccc(Oc3cc(C[C@@H]4NCCc5cc(OC)c(O)cc54)ccc3O)cc1)NCC2 | 5.61% |
| CCCC(=O)Nc1nc2ccc(NC(=O)c3c(F)c(F)c(OC)c(F)c3F)cc2s1 | 83.3% (active) |
| CNC(=O)COc1ccc(S(=O)(=O)Nc2ccccc2)cc1 | 0.46% |
| Cc1ccc(C)c2[nH]c(=O)c(CCNC(=O)c3cccs3)cc12 | 6.4% |
| Cc1ccc(F)cc1NC(=O)Cc1nn(C)c(=O)c2ccccc12 | 37.3% (active) |
| CC1CCN(Cc2nc(-c3ccc(Cl)cc3)no2)CC1 | 36% (active) |
| C=CCNC(=S)N/N=C/c1ccc(C)s1 | -10.6% |
| COC(=O)C1CCN(C(=O)c2cc(=O)[nH]c3ccccc23)CC1 | 5.12% |
| Cc1cccc(NC(=S)N2CCCC(c3nc4ccccc4[nH]3)C2)c1 (centres undefined) | 5.36% |
| O=c1c2ccccc2nc2n1C(CSCc1ccccc1)CS2 (centres undefined) | 39.8% (active) |
| CCCCNS(=O)(=O)c1ccc(S(=O)(=O)n2cnc3ccccc32)cc1 | 1.68% |
| Cc1cc(N)n(-c2ccc(S(=O)(=O)N3CCCC3)cc2[N+](=O)[O-])n1 | 4.29% |
| COc1ccccc1Nc1nc(N)nc(CN(C)C2CCCCC2)n1 | 0.48% |
| O=C(O)c1cccnc1Sc1ncnc2sc3c(c12)CCC3 | -7.35% |
| CCOC(=O)CSC1=C(C#N)C(c2sccc2C)CC(=O)N1 (centres undefined) | 81.7% (active) |
| Cn1c(-c2ccccc2)c[n+]2c1CCCCC2 | 3.67% |
| CC1(C)CC(CNCCC(c2ccc(F)cc2)c2ccco2)CCO1 (centres undefined) | 4.73% |

| Structure (SMILES) | inhibition |
| --- | --- |
| COc1ccc(C(=O)Nc2nc(-c3ccc(OC)cc3)c(-c3ccc([N+](=O)[O-])cc3)s2)cc1 | 61.3% (active) |
| CC(C)NC(=S)N1CCN(C(c2ccccc2)c2ccccc2)CC1 | 5.27% |
| CCOc1ccccc1C(=O)NCc1ccco1 | 4.63% |
| Cc1cc(N2CCOCC2)nc2ccc(NC(=S)N3CCN(Cc4ccccc4)CC3)cc12 | 5.21% |
| CCOC(=O)CN1C(=O)N[C@@H](c2ccc(Br)cc2)C(C(C)=O)=C1C | 3.53% |
| CCCCN(C(=O)c1ccc(OC(F)(F)F)cc1)c1c(N)n(CCC)c(=O)[nH]c1=O | 3.34% |
| CCOC(=O)c1ccc(NC(=O)Cn2cnc3cc(C)c(C)cc32)cc1 | 58.4% (active) |
| COC(=O)c1ccc(NC(=S)Nc2cccc(C)n2)cc1 | -3.59% |
| CCNc1nc(-c2cc3ccccc3o2)cs1 | 3.67% |
| COc1cccc(Nc2nnc(SCC(=O)N3CC(=O)Nc4ccccc43)s2)c1 | -3.89% |
| CCc1[nH]nc(C(=O)N2CCCC(CNS(=O)(=O)c3cccs3)C2)c1C (centres undefined) | 6.5% |
| Cc1ccc(C)c(NC(=O)c2ccc(OC(=O)c3ccco3)cc2)c1 | 5.55% |
| COc1cccc(C(=O)Nc2ccc(NC(=O)c3ccco3)cn2)c1 | -2.07% |
| CC1(C)CCSC(/C=C/c2ccccc2)=N1 | -2.99% |
| Cc1ccc(Oc2nc(-c3ccccn3)nc3ccccc23)cc1 | -1.39% |
| C=CCNC(=S)N1CCc2[nH]c3ccccc3c2C1 | 0.22% |
| Clc1ccc(C[n+]2cc(-c3ccc(Cl)cc3)n3c2CCC3)cc1 | 58.9% (active) |
| N#Cc1ccccc1NC(=O)c1cccc(COc2ccc(Cl)cc2Cl)c1 | 1.93% |
| COc1ccc(Cn2c(=O)cc(C)[nH]c2=S)cc1 | 9.89% |
| O=C(NCC1CCCCC1)c1cc(S(=O)(=O)N2CCCCC2)ccc1N1CCOCC1 | 8.85% |
